Screening data: PubChem BioAssay, National Center for Advancing Translational Sciences (NCATS)
A549 viability = counter-screen for Nrf2 inhibitors: cytotoxicity in A549 cells; A549 ARE-Fluc cells, CellTiter-Fluor viability, 18-24 h; Potency, µM (titrated, usually from 46 µM), for inactives: top-dose activity change, negative = cytotoxicity, most hits filed as inhibitors; 390,000 tested, 0.16% active; AID 504648; also: % is scaled to controls: 0 for no effect and ±100 for the full control effect
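Cytotoxicity counterscreen: CellTiter-Fluor fluorescence was measured in A549 ARE_Fluc cells after 18-24 h of compound exposure in a concentration series. The subsequent BugLite luminescent read reports ARE-luciferase activity.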
HepG2 viability = HepG2 cytotoxicity, counter-screen for TGF-b inhibitors; HepG2 CAGA-GFP viability, ATP luminescence, 18 h; Potency, µM (titrated, usually from 46.1 µM), without a hit: top-dose activity change, negative = cytotoxicity, usual class: cytotoxic; 410,000 tested, 0.76% active
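CellTiter-Glo luminescence gave cytotoxicity after 18 hours at 37 degrees C. The cells were HepG2 CAGA-GFP in 1% FBS DMEM, stimulated with 500 pg/mL TGF-beta after compound addition. %Activity was normalised to no-cell wells (complete cell-killing) and DMSO (no toxicity), and curves were fitted and classified.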
S2 tox = cell viability loss in ATXN counter-screen. Potency, µM (highest dose often 56.7 µM), usual class: cytotoxic. 400,000 tested, 0.49% active. S2 cells (HEK-293 line with an ATXN2-luciferase reporter) viability, CellTiter-Fluor protease fluorescence, 24 h; also: nearly all actives have a fitted effect of over 40% in size
Nrf2 block = inhibitors of Nrf2 signaling. A549 ARE-Fluc reporter, luciferase luminescence, 18-24 h. Potency, µM (top dose mostly 46 µM), for inactives: at the highest dose activity change, negative = inhibition, most hits filed as inhibitors. 360,000 tested, 2.1% active. AID 504444; also: % is scaled to controls: 0 for no effect and ±100 for the full control effect; nearly all actives have a fitted effect of over 60% in size
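Cells were seeded and rested 2 h, then exposed to compounds for 18-24 h. CellTiter-Fluor was read first as a viability measure. BugLite was added 15 min before the final luminescent read of ARE-luciferase activity in A549 cells.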
ATXN2 expr inh = ATXN2 expression inhibition; HEK-293 ATXN2-luciferase reporter, luminescence, 24 h; Potency, µM (top dose mostly 57 µM), without a hit: at the highest dose activity change, negative = inhibition, most hits filed as inhibitors; 360,000 tested, 0.72% active; AID 1745845; also: % is scaled to controls: 0 for no effect and ±100 for the full control effect; nearly all actives have a fitted effect of over 55% in size
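qHTS (up to 57 uM final) was run with 24 h compound exposure of reporter cells at 37 °C. Each well was multiplexed: SteadyGlo luminescence measured ATXN2-luciferase expression after a fluorogenic Gly-Phe-AFC viability readout (25 uM final).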
TGFb inhibitor = TGF-b pathway inhibition; HepG2 CAGA-GFP TGF-b/SMAD3 reporter, GFP fluorescence, 18 h; TGF-beta stimulated, 500 pg/mL final; 410,000 tested, 1.2% active; Potency, µM (doses to about 46.1 µM), for the others: at the highest dose activity, negative = inhibition, actives largely listed as inhibitors; also: % is scaled to controls: 0 for no effect and ±100 for the full control effect; nearly all actives have a fitted effect of over 65% in size
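Using HEPG2 CAGA-GFP reporter cells at 1000 cells/well, we pinned test compounds, stimulated with recombinant TGF-beta (500 pg/mL final) and measured total well GFP after 18 h.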
An asterisk follows results filed as active; i = inactive; u = inconclusive; x = no result shown; ! = not active in a repeat; [ ] = dose if it differs, or a comment. Most compounds without a hit are left out; they make up all but 3.8% or so of the library. Calls follow the shape of the dose curve; as a rule, active = well fitted curve in the direction sought with a large enough effect; inconclusive = small, poorly fitted or top-dose-only effect, or another doubt; inactive = no such curve, though single readings can be large; an effect the other way counts as inactive or inconclusive. Potency is read from the fitted curve at half-maximal effect.

SMILES	A549 viability	HepG2 viability	S2 tox	Nrf2 block	ATXN2 expr inh	TGFb inhibitor
CCCCc1c(-c2ccccc2OC)ncn1Cc1ccc(-c2ccccc2)cc1	x	x	x	x	25µM*	x
CCC/C=C/c1ccc(CN2C(C(C)C)C(=O)N(Cc3cn(Cc4ccco4)nn3)CCS2(=O)=O)cc1 (stereo not drawn)	x	-109%	u	x	u	11µM*
CCN(Cc1ccccc1)C(=O)c1cccc(OC2CCN(C(=O)C3CC3)CC2)c1	1%	-23%	i	u	-35%	u
Cc1ccc(S(=O)(=O)N2CCN(c3nc(-c4cncn4C)nc4ccccc34)CC2)cc1	-1%	x	x	-10%	x	x
CCN(C(=O)COC(=O)/C=C/c1ccc(Cl)c(Cl)c1)c1c(N)n(Cc2ccccc2)c(=O)[nH]c1=O	-14%	-1%	u	15µM*	x	1%
CS(=O)(=O)c1ccc(Cl)c(NC(=O)CCl)c1	-15%	-10%	u	21µM*	u	20%
Cc1ccccc1-c1nc(CS(=O)(=O)CC(=O)Nc2c(C)cccc2C)c(C)o1	-14%	-62%	i	u	u	11µM*
COc1ccc(CCNc2nc(-c3sc(C)nc3C)cs2)cc1OC	u	-20%	u	21µM*	u	0%
O=C(CN1C(=O)NC2(CCCC2)C1=O)OCCOc1ccc(Br)cc1	-2%	-2%	i	1%	1%	-7%
O=C(CN1CCN(C(=O)N2CCOCC2)CC1)Nc1ccc(Br)cc1	-4%	-3%	i	-8%	-9%	-5%
CC(=O)N1CCSc2ccc(S(=O)(=O)Nc3ccccc3C)cc21	-22%	-9%	i	13µM*	u	-20%
COc1cccc(-c2cnc3c(NC=O)cc(-c4cccc(C(=O)N(C)C)c4)cn23)c1	x	-39%	i	x	0%	3.5µM*
CCCN1C(=O)c2[nH]nc(-c3ccccc3O)c2C1c1ccc(OCc2ccccc2)c(OC)c1 (stereo not drawn)	u	-42%	x	u	x	13µM*
C=CC(=O)Nc1ccc(N(C)c2ccnc(Nc3ccc(N4CCN(C)CC4)cc3)n2)cc1	7.3µM*	-3%	14µM*	15%	-37%	u
CC(C)N1CCC(N2CCN(CCCc3ccccc3)CC2CCO)CC1 (stereo not drawn)	-19%	3.2µM*	i	2%	-18%	1%
O=C(NCCc1ccccc1Cl)c1ccc(Cn2c(=O)c3cccn3c3cccnc32)cc1	u	10µM*	x	u	x	u
CC(=O)c1c(C)[nH]c(C(=O)CN2CCN(S(=O)(=O)c3ccc(C(C)C)cc3)CC2)c1C	-13%	-17%	i	15µM*	-9%	-24%
CCn1cc(C(=O)N2CCN(c3cccc(C)c3C)CC2)c2cc(OC)c(OC)cc2c1=O	-16%	-10%	u	-15%[9.27 µM]	u	10µM*
NNC(=O)Cc1cccc2ccc(Cl)cc12	x	0%	i	x	x	-7%
COc1cccc(CNC(=O)Cn2c(C)c3cnn(-c4ccccc4)c(=O)c3c2C)c1	6%	4%	i	-14%	-12%	-43%
CN[C@H]1[C@@H](O)[C@@H]2O[C@@H]3O[C@H](C)CC(=O)[C@]3(O)O[C@@H]2[C@@H](NC)[C@H]1O	x	x	x	x	27µM*	x
CC(=O)NS(=O)(=O)c1ccc(NC(=O)C(Sc2ccccc2)c2ccccc2)cc1 (stereo not drawn)	-1%	9%	i	x	-16%	3%
CN(C)c1ccc(-n2cccc2/C=C/[N+](=O)[O-])cc1	-13%	-3%	30µM*	u	u	11%
O=C(NC(c1ccccc1)c1ccc2ccccc2n1)C1CCN(Cc2ccc(Cl)c(Cl)c2)CC1 (stereo not drawn)	x	-29%	i	x	u	u
